From PubChem BioAssay (NCI)
Values joined by “and” are separate entries in the source; they are usually repeats but may differ in a detail not shown here. Identical values can stand only once. This is part of a sample that, as a whole, favours compounds with a hit. Of some 83,000 tested, about 20% had one in any assay.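 Compound tested at a single concentration for 48 hours in 96-well plates; a percent growth value below 10 was scored as active.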 Values without a mark were called inactive. Active and inactive are the calls of the source.

test system: MDA-MB-468 breast; assay: NCI-60 one-dose screen, 48 h (100 = growth as untreated, 0 = no growth, -100 = all killed); settings: 10 µM unless noted

Structure (SMILES) | growth
O=C(/C=C\c1ccnc2ccccc12)c1ccc([N+](=O)[O-])cc1 | 57.5%
CCCS(=O)(=O)c1nc(NC2CC2)cc(-c2ccc3c(ccn3C3CC(C)(C)NC(C)(C)C3)c2)n1 | -72.4% (active)
CN1C(=O)N(C)C2C1NN=c1s/c(=C\c3ccc(Br)cc3)c(=O)n12 (stereo not given) | 10.8%
CCCCC[C@H]1CC=C2C(=O)C=C[C@@H]2CC=CCCCC(=O)O[C@@H](CCCCC)CC=C2C(=O)C=C[C@@H]2CC=CCCCC(=O)O[C@@H](CCCCC)CC=C2C(=O)C=C[C@@H]2CC=CCCCC(=O)O1 | 7.64% [8.75 µM] (active)
Cc1cc(C)c(O)c(CNCCCNCc2cc(C)cc(C)c2O)c1 | 7.95% (active)
Clc1nc(-c2ccccn2)nc2sc3c(c12)CCCCCC3 | -84.3% (active)
CCCCn1c(Cc2ccc(Cl)cc2)nc2cc(OC)c(OC)cc2c1=O | 58.6%
S=C(Sc1ccc(Cl)cc1)Sc1ccc(Cl)cc1 | -37.6% (active)
CN(C)C(=S)SC(=S)N(C)C | 91.4% and 95.3%
C#Cc1cc(C(=O)Nc2ccc(CN3CCN(C)CC3)c(C(F)(F)F)c2)ccc1C | 66.5%
COc1ccc(/C=C2\Oc3cc(C)c(Cl)cc3C2=O)cc1OC | 110%
Nc1c(C(=O)Nc2ccc(Cl)cc2)sc2nc(-c3cnccn3)cc(-c3cccs3)c12 | 82%
CCN(CC)CCN1C(=O)c2cccc3c(-c4ccc5c(c4)ncn5C4CCCCC4)ccc(c23)C1=O | -6.34% (active)
CC(=O)NCC(=O)Nc1ccc(-c2nnc3ccccn23)nc1.CC(=O)NCC(=O)Nc1ccc(-c2nnc3ccccn23)nc1.[Pt+2] | 116%
Cn1cc(-c2csc(-c3cn(C)c4ncccc34)n2)c2cc(Br)cnc21 | -28.4% (active)
CCOc1ccc(C(=O)Cc2ccccc2)cc1 | 90.2% and 96%
COC(=O)CC/C(C)=N\Nc1ccc([N+](=O)[O-])cc1 | 71.1%
ClCC(Cl)C1CCC(Cl)C(Cl)C1 (stereo not given) | 114%
Cn1c(=O)c2[nH]c(C(O)C(O)C(O)C(O)CO)nc2n(C)c1=O (stereo not given) | 118%
COc1ccc2nc3cc(Cl)ccc3c(NCCNCC(C)O)c2c1 (stereo not given) | 38.6%

Structure (SMILES) | growth
CC[C@@H](C)[C@H](NC(=O)Cn1cc(CNC(=O)[C@@H](NC(=O)OCc2ccccc2)C(C)C)nn1)C(=O)O | 98.5%
Cc1cc2c(C(C)C)c(O)c(O)c(C=NCc3ccoc3)c2c(O)c1-c1c(C)cc2c(C(C)C)c(O)c(O)c(C=NCc3ccco3)c2c1O | 61%
CC(C)[C@@H]1CC[C@]2(C(=O)NCCCCN=C(N)N)CC[C@]3(C)[C@H](CC[C@@H]4[C@@]5(C)CCC(=O)C(C)(C)[C@@H]5CC[C@]43C)[C@@H]12 | 10.6%
CC(C)(C)c1ccc(S(=O)(=O)N[C@H]2CC[C@H]3[C@@H]4CCc5cc(O)ccc5[C@H]4CC[C@]23C)cc1 | 57.8%
CCNc1nc2cc(Nc3ccnc4cc(Cl)ccc34)ccc2o1 | 41.2%
Cc1ccc(C(=O)Nc2ccc(CN3CCN(C)CC3)c(C(F)(F)F)c2)cc1C#Cc1cncc2ncccc12 | 37.3%
C=C(C)[C@@H]1CC[C@]2(COC)CC[C@]3(C)[C@H](CC[C@@H]4[C@@]5(C)CCCNC(C)(C)[C@@H]5CC[C@]43C)[C@@H]12 | -50.5% (active)
Cc1ccc(-c2nc3nc(-c4ccccc4)nc(N4CCN(S(=O)(=O)c5ccccc5)CC4)c3o2)cc1 | 101%
CCC(=O)Nc1ccc(-c2nc(-c3cccc(OC)c3)c(-c3ccnc(Br)c3)[nH]2)cc1 | 38.9%
N=C(N)c1nn(C2OC(CO)C(O)C2O)c2nc[nH]c(=O)c12 (stereo not given) | -59% (active)
CCn1c(SC)nnc1-c1cc2c([nH]c3ccccc32)c(-c2cccc(O)c2)n1 | -12.6% (active)
O=Cc1ccc([N+](=O)[O-])s1 | 103%
CC/C=C\C[C@H]1C/C=C2/C(=O)C(Cl)=C[C@@H]2C/C=C\CCCC(=O)O1 | -69.2% (active)
COc1ccc(C2C(C#N)=C(N)Oc3c2sc2ccc(C)cc32)cc1 (stereo not given) | -13.2% (active)
Oc1ccc(Nc2ncnc3c2sc2ncccc23)cc1 | 21.3%
O=C1c2ccccc2-c2nccc3cc(Cl)nc1c23 | -87.2% (active)
CCOC(=O)Nc1ccc2c3c(cccc13)-c1ccccc1-2 | -11.5% (active)
CCN(CC)c1ccc(C(=N)c2ccc(N(C)C)cc2)cc1 | 5.37% (active)
CC(=O)/C(=C/c1ccccc1)C(=O)CC(C)C | 93.7%
CCCCCCCCO/N=C\c1c2c(O)c3c(O)c(C)c4c(c3c1O)C(=O)C(C)(O/C=C\C(OC)C(C)C(OC(C)=O)C(C)C(O)C(C)C(O)C(C)/C=C\C=C(\C)C(=O)N2)O4 (stereo not given) | 3.49% (active)
